Among the data in PubChem BioAssay (NCI) are growth values, retold here.

Each structure is given as a SMILES string. About 83,000 compounds went through this panel and 20% of them were active in at least one assay; those are over-represented in the sample as a whole.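 Note: values are percent growth. 100 is the growth of untreated cells, values between 100 and 0 indicate rising inhibition; between -100 and 0 indicates cell death.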 Unmarked numbers belong to inactive results. Active and inactive are the calls of the source. The calls were made as follows: active = growth percent below 10; inactive = the rest.

Assay in all cases: NCI-60 one-dose screen, 48 h (100 = growth as untreated, 0 = no growth, -100 = all killed)
What all share (details): 10 µM unless noted

Assay [1] relates to SK-MEL-2 melanoma.
Assay [2] has as its system EKVX NSCLC.
Assay [3] concerns SN12C renal.
Assay [4] deals with UO-31 renal.
The subject of assay [5] is TK-10 renal.
Assay [6] relates to ACHN renal.
Assay [7] deals with CAKI-1 renal.
For assay [8], the system named is A498 renal.
In assay [9] the test system is CCRF-CEM leukemia.
Assay [10] deals with MOLT-4 leukemia.

Take `CCCCCCCCn1ccc2cc(NC(=O)CN3CCN(c4nc(C)cc(Cl)n4)CC3)ccc21`: the growth was 122% in assay [1]; 93.6% in [2]; 99.5% in [3]; 58.9% in assay [4]; 108% in [5]; 98.1% in [6]. Besides, the growth was 87.2% in [7], 109% in assay [8], -34.6% (active) in assay [9] and 4.97% (active) in assay [10].

As for `CCOC(=O)C(=Cc1cccc(Br)c1)C(=O)OCC`, the growth in [1] was 31.7%; in [2], 61.1%; in assay [3] it was 34.8%; in assay [4] it was 52.4%; in assay [5], 58.5%; in assay [6], 27.7%. For the same compound, the growth in assay [7] was 59.4%; in assay [8], 95.1%; in assay [9], 11.7%; in assay [10], 16.6%.

With `O=C(Cn1c(=O)sc2ccccc21)NNS(=O)(=O)c1ccccc1[N+](=O)[O-]`, the growth in assay [1] is 103%; in assay [2], 98.5%; in assay [3] it was 109%; in [4], 86.1%; in assay [5], 104%; in assay [6], 101%. The growth was 85.2% in assay [7], 110% in assay [8], 102% in assay [9] and 101% in assay [10].

As to `Cc1ccc(-c2cc(-c3ccc(Cl)cc3)nc(NC(=O)c3cccnc3)n2)cc1`, the growth in assay [1] is 109%; in assay [2], 102%; in [3], 103%; in assay [4] it was 79%; in assay [5], 115%; in [6] it was 103%. The growth in [7] was 94.2%; in [8], 111%; in assay [9] it was 106%; in assay [10], 93.2%.

For the compound `COC(=O)c1c2c(c[n+]([O-])c1C)C(=O)C(NCc1ccccc1)=CC2=O`, the growth in assay [1] was -44.4% (active); in [2], -45.1% (active); in assay [3] it was -78.9% (active); in assay [4], -14.8% (active); in assay [5], 39%; in assay [6] it was -18.4% (active). Besides, the growth in [7] is 3.84% (active); in assay [8], -4.89% (active); in assay [9] it was 2.92% (active); in assay [10], -29.4% (active).

In the case of `Cn1c(-c2ccc(Br)cc2)c(O)c(=O)c2c(F)cccc21`, the growth in assay [1] is 87.1%; in assay [2], 56%; in assay [3], 68.8%; in assay [4], 26.3%; in [5] it was 42.4%; in assay [6], 37%. Further, the growth in assay [7] was 47.9%; in assay [8] it was 62.3%; in assay [9] it was 94.1%; in [10], 99%.

As to `CCCCOC(=O)OCc1cc(=O)c(O)co1`, the growth in assay [1] was 109%; in assay [2] it was 99.7%; in assay [3], 99.2%; in assay [4] it was 92.1%; in assay [5], 94.5%; in assay [6], 97.7%. Further, the growth in assay [7] is 93.3%; in assay [8], 110%; in assay [9], 109%; in assay [10] it was 102%.

Consider `O=C1/C(=C/c2ccccc2Br)COc2ccc(O)c(O)c21`, for which the growth in assay [1] is 48.8%; in assay [2] it was 61.7%; in assay [3] it was -67.6% (active); in [4] it was -92.1% (active); in assay [5], 29.5%; in assay [6], -44.9% (active). In addition, the growth in assay [7] is 22.2%; in assay [8] it was 116%; in [9], 1.62% (active); in assay [10], 2.79% (active).

Regarding `CC(=O)[C@@H]1CCC=C2CC[C@]3(C)[C@@H](CC[C@@H]4[C@@]5(C)CCCNC(C)(C)[C@@H]5CC[C@]43C)[C@H]21`, the growth in assay [1] was -52.3% (active); in [2] it was -47.8% (active); in assay [3] it was -87.9% (active); in [4], 18.4%; in assay [5], -46.6% (active); in assay [6], -82.4% (active). In addition, the growth in assay [7] was -92.5% (active); in assay [8], 69.8%; in assay [9], -23.4% (active); in assay [10], -46.4% (active).

With `CCCCC[C@@H]1Cc2cc(O)c(C(=O)O)c3c2[C@H](C[C@]2(OC[C@@H](CC(=O)[C@@](C)(CC)C(=O)OC)[C@@H]2C)O3)O1`, the growth in [1] was 101%; in assay [2] it was 113%; in [3] it was 92.4%; in assay [4], 99.6%; in assay [5], 109%; in assay [6], 97.5%. Also, the growth was 99.9% in [7], 122% in assay [8], 116% in [9] and 90.2% in assay [10].

For the compound `COc1ccc(-c2nnc3n(C)c(=O)c4ccccc4n23)cc1N`, the growth was 22% in assay [1]; 55.7% in [2]; 34.6% in assay [3]; 44.3% in assay [4]; 45.3% in assay [5]; 50.8% in [6]. The growth in assay [7] is 29.2%; in assay [8], -8.12% (active); in [9], 18.5%; in [10], 33.4%.

As to `O=C1c2cc(Cl)ccc2S(=O)(=O)c2c(NCCCNCCO)nc3ccccc3c21`, the growth is 23% in assay [1]; 33.2% in assay [2]; -46% (active) in [3]; -94.4% (active) in [4]; -79.6% (active) in [5]; -99.9% (active) in assay [6]. Besides, the growth is 6.57% (active) in assay [7], 57.3% in assay [8], -22.2% (active) in assay [9] and -19% (active) in [10].

With `COC(=O)c1c2c(c(C)[n+]([O-])c1C)C(=O)C=C(NCc1ccc(OC)cc1)C2=O`, the growth in [1] was -22.2% (active); in assay [2], -57.6% (active); in assay [3] it was -63% (active); in assay [4] it was -9.55% (active); in [5], 28.4%; in [6] it was -11.5% (active). In addition, the growth in assay [7] was 0.875% (active); in assay [8] it was -15.4% (active); in [9], 3.4% (active); in [10], -35.5% (active).
